Screening results (PubChem)
This is a sample that favours compounds with a hit; in the whole collection about 4% have one here.
HIF-2a block – HIF-2a reporter inhibitors, primary screen, luminescence, 786-0 RCC cells; AID 624352, 2012; hit rate 0.72% among 360,000; inhibition, % at 18.8 µM; 786-0 RCC cells HIF-2a reporter, luciferase luminescence, overnight;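 active = inhibition of the luminescence signal of 40% or more relative to plate controls, in a single-dose primary screen at 18.75 µM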
CF NFkB inh – inhibitors of PAF-induced NF-kB signaling, primary screen, cell-based, GFP fluorescence, uHTS; KKLEB NF-kB-GFP reporter, GFP fluorescence overnight; inhibition, % at 5 µM; hit rate 0.86% among 360,000;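 active = at least 50% inhibition at 5 µM, scaled per plate between neutral and stimulator controls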;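 note: PAF is a Pseudomonas aeruginosa culture filtrate used as stimulus; plate controls were PAF-stimulated DMSO wells for no effect and unstimulated DMSO wells for full effect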
Peg3 prom inh-1 – Peg3 promoter-driven luciferase inhibitors, primary screen, cell-based, HeLa, luciferase luminescence; HeLa PEG-Prom luciferase reporter, overnight; inhibition, % at 20 µM; hit rate 1.7% among 360,000; AID 588405, 2011;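 active = inhibition of at least 50% at 20 µM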
KKLEB tox – cytotoxicity in KKLEB CF airway cells, primary screen, cytotoxicity control for CF NF-kB inhibitor project, cell-based, uHTS, fluorescence assay plates; KKLEB CF airway cells viability, ATPlite luminescence, overnight; active compounds read low; cells stimulated with P. aeruginosa culture filtrate; activity change (cytotoxicity), % at 5 µM; hit rate 0.36% among 360,000;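 active = corrected activity change at or below -50% at 5 µM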
TWEAK Fn14 block – inhibitors of TWEAK-Fn14 signaling, primary screen, luciferase reporter cells, uHTS | hit rate 2% among 360,000 | inhibition, % at 10 µM | TWEAK-stimulated Fn14 reporter cells, luciferase luminescence, 8 h; in the data active = inhibition above about 50%
TROY signal inh – inhibitors of TROY-driven NF-kB signaling, primary screen, Q293 LMP1-TROYcd cells, NF-kB luciferase, uHTS; Q293 LMP1-TROYcd NF-kB luciferase reporter, 4 h; inhibition, % at 10 µM; hit rate 0.98% among 360,000; AID 1347056, 2019;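 active = compounds whose plate-normalised and pattern-corrected inhibition of the luciferase reporter signal at the single screening dose is 50% or more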
Peg3 prom inh-2 – Peg3 promoter reporter inhibitors, retest, confirmation, cell-based, HeLa, luciferase reporter, single concentration; shares compounds with Peg3 prom inh-1; HeLa PEG-Prom luciferase reporter, luminescence, overnight; inhibition, % at 20 µM; hit rate 84% among 1,300;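 active = at 20 µM dose, 40% or more inhibition averaged across four replicates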
* = called active by the depositor.

How did COC1=C(Br)C(=O)c2nc(C)ccc2C1=O do in these assays?
HIF-2a block: 33; CF NFkB inh: 3; Peg3 prom inh-1: 107*; KKLEB tox: 11; TWEAK Fn14 block: 18; TROY signal inh: -11; Peg3 prom inh-2: 100*

What do the screens show for `COc1ccc(NC(=O)Nc2nc(C(N)C3CCCCC3)cs2)cc1` (stereo not drawn)?
HIF-2a block: -2; CF NFkB inh: 10; Peg3 prom inh-1: 54*; KKLEB tox: -8; TWEAK Fn14 block: -22; TROY signal inh: 11; Peg3 prom inh-2: 71*

What do the screens show for `Oc1[nH]c2c(Cl)cc(Cl)cc2c1N=NC(=S)NCC1CCCO1` (stereo not drawn)?
HIF-2a block: 23; CF NFkB inh: -42; Peg3 prom inh-1: 97*; KKLEB tox: 18; TWEAK Fn14 block: 103*; TROY signal inh: 47; Peg3 prom inh-2: 38

How did COCCOC(=O)c1cc(C(=O)c2cc(F)ccc2O)coc1=N do in these assays?
HIF-2a block: -1; CF NFkB inh: 2; Peg3 prom inh-1: 15; KKLEB tox: -4; TWEAK Fn14 block: -4; TROY signal inh: -11

Results for CCCCC1C(=O)N(c2ccccc2)N(c2ccc(O)cc2)C1=O (stereo not drawn) ?
HIF-2a block: 95*; CF NFkB inh: 82*; Peg3 prom inh-1: 101*; KKLEB tox: 29; TWEAK Fn14 block: 84*; TROY signal inh: 55*; Peg3 prom inh-2: 74*

How did CCCCC(=O)NC(c1ccc(N(CC)CC)cc1)c1ccc2cccnc2c1O (stereo not drawn) do in these assays?
HIF-2a block: 7; CF NFkB inh: -7; Peg3 prom inh-1: 59*; KKLEB tox: -11; TWEAK Fn14 block: 11; TROY signal inh: 33; Peg3 prom inh-2: 70*

What do the screens show for `COc1ccc(CCNC(=O)C(=O)NCC2CCCN2S(=O)(=O)c2ccccc2)cc1OC` (stereo not drawn)?
HIF-2a block: 19; CF NFkB inh: -7; Peg3 prom inh-1: 56*; KKLEB tox: 8; TWEAK Fn14 block: 24; TROY signal inh: 23; Peg3 prom inh-2: 58*

What do the screens show for `COc1cccc(/C=N/NC(=O)c2c(-c3ccccc3)noc2C)c1O`?
HIF-2a block: -7; CF NFkB inh: 7; Peg3 prom inh-1: 55*; KKLEB tox: -11; TWEAK Fn14 block: -42; TROY signal inh: 12; Peg3 prom inh-2: 56*

What do the screens show for `N=c1n(CCN2CCCCC2)c2ccccc2n1CC(=O)c1ccc(Cl)c(Cl)c1`?
HIF-2a block: -28; CF NFkB inh: 15; Peg3 prom inh-1: 34; KKLEB tox: -19; TWEAK Fn14 block: -16; TROY signal inh: -24

Results for CCOc1ccc(-c2nc(CSCC(=O)NC3CC3)c(C)o2)cc1 ?
HIF-2a block: -28; CF NFkB inh: 2; Peg3 prom inh-1: -16; KKLEB tox: 20; TWEAK Fn14 block: 8; TROY signal inh: 8

What do the screens show for `O=C(/C=C/c1ccccc1)Nc1cccc(C(=O)O)c1`?
HIF-2a block: 87*; CF NFkB inh: -4; Peg3 prom inh-1: 85*; KKLEB tox: 3; TWEAK Fn14 block: 41; TROY signal inh: -21; Peg3 prom inh-2: 77*

How did O=C(CCCN1C(=O)/C(=C/c2cccc(Br)c2)SC1=S)Nc1cccnc1 do in these assays?
HIF-2a block: 49*; CF NFkB inh: 25; Peg3 prom inh-1: 76*; KKLEB tox: -9; TWEAK Fn14 block: 31; TROY signal inh: 5; Peg3 prom inh-2: 96*

How did COC(=O)c1cc(=O)nc(NN=C2CCCCC2)s1 do in these assays?
HIF-2a block: -5; CF NFkB inh: -2; Peg3 prom inh-1: -16; KKLEB tox: -4; TWEAK Fn14 block: -11; TROY signal inh: 1

Results for CC(C)c1ccc(NC(=O)Nc2nc(C(C)N)cs2)cc1 (stereo not drawn) ?
HIF-2a block: 4; CF NFkB inh: 0; Peg3 prom inh-1: 86*; KKLEB tox: 0; TWEAK Fn14 block: -5; TROY signal inh: 27; Peg3 prom inh-2: 90*

What do the screens show for `COc1cccc(-c2cnc3c(NC=O)cc(-c4cc(OC)c(OC)c(OC)c4)cn23)c1`?
HIF-2a block: -52; CF NFkB inh: -50; Peg3 prom inh-1: 32; KKLEB tox: -4; TWEAK Fn14 block: 23; TROY signal inh: 3

How did O=C1c2ccccc2[C@@H]2C[C@@H](O)[C@H](Nc3ccccc3-c3ccccc3)CCN12 do in these assays?
HIF-2a block: 6; CF NFkB inh: 18; Peg3 prom inh-1: -7; KKLEB tox: 3; TWEAK Fn14 block: -21; TROY signal inh: 0

How did CC(=O)NC(c1ccc(C(C)C)cc1)c1ccc2cccnc2c1O (stereo not drawn) do in these assays?
HIF-2a block: 12; CF NFkB inh: -8; Peg3 prom inh-1: 57*; KKLEB tox: 5; TWEAK Fn14 block: 14; TROY signal inh: 14; Peg3 prom inh-2: 70*

Results for O=C(Nc1ncc2c(n1)CC(c1cccc(Cl)c1)CC2=O)c1ccco1 (stereo not drawn) ?
HIF-2a block: 7; CF NFkB inh: 0; Peg3 prom inh-1: 13; KKLEB tox: 4; TWEAK Fn14 block: 1; TROY signal inh: -13

How did COCCN(Cc1nc(C2(c3ccc(C)cc3)CCCC2)no1)C(C)C do in these assays?
HIF-2a block: 15; CF NFkB inh: -2; Peg3 prom inh-1: 21; KKLEB tox: -8; TWEAK Fn14 block: -1; TROY signal inh: 15

How did CCC(C)Sc1ccc(-c2nc3ccccn3c2NCc2ccccc2)cc1OC (stereo not drawn) do in these assays?
HIF-2a block: -292; CF NFkB inh: 18; Peg3 prom inh-1: 93*; KKLEB tox: -6; TWEAK Fn14 block: -13; TROY signal inh: -65; Peg3 prom inh-2: 97*

How did O=C(Nc1ccc2snnc2c1)N1CCOCC1 do in these assays?
HIF-2a block: 10; CF NFkB inh: -5; Peg3 prom inh-1: -7; KKLEB tox: 4; TWEAK Fn14 block: -1; TROY signal inh: -10

How did CN1CCN(c2ccc(-c3cccc(NC(=O)COc4ccc(Cl)cc4Cl)c3)nn2)CC1 do in these assays?
HIF-2a block: -67; CF NFkB inh: 10; Peg3 prom inh-1: 54*; KKLEB tox: -58*; TWEAK Fn14 block: 63*; TROY signal inh: 74*; Peg3 prom inh-2: 16

How did O=C(NC(c1ccc(F)cc1)c1ccc2ccccc2n1)C1CCN(Cc2cccc(C(F)(F)F)c2)CC1 (stereo not drawn) do in these assays?
HIF-2a block: -52; CF NFkB inh: 38; Peg3 prom inh-1: 78*; KKLEB tox: -25; TWEAK Fn14 block: 39; TROY signal inh: 45; Peg3 prom inh-2: 85*
